TSHR antag: antagonists of human thyroid stimulating hormone receptor; actives 0.2% (n = 330,000); TSHR-expressing cells, TSH-stimulated cAMP HTRF, 2 h; stronger effect = lower value; AID 504810; P16473; activity change, negative = inhibition, % at 11.5 µM;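 active = activity change below a set negative limit, meaning inhibition stronger than a set level, cut at about -70% in these data; inconclusive = activity change between two set negative limits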
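Inhibition of cAMP made by TSHR-expressing cells under TSH stimulation (4nM final, EC80; 2 h, 37 deg C) is quantified with a one-step lysis HTRF kit, anti-cAMP cryptate versus cAMP-d2.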
gsp antag: antagonists of gsp mutant (McCune-Albright syndrome). gsp-mutant cells, cAMP HTRF, 30 min. actives 0.4% (n = 340,000). AID 624288. Potency, µM (highest dose often 76.9 µM), most hits filed as inhibitors; calls by dose curve; cell line not stated here;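 also: intracellular cAMP measured with PDE inhibitor Ro 20-1724 present during compound exposure; nearly all actives have a fitted effect of over 65% in size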
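HTRF cAMP measurement after 30 min RT detection following 30 min, 37C compound treatment alongside […] (added as 300 uM solution) in G418-selected cells seeded at 2000/well and grown 16–24 h.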
gsp agonist: gsp mutant agonism | gsp mutant cells, cAMP HTRF, 30 min | Potency, µM (titrated, usually from 76.9 µM), hits mostly activators | actives 0.13% (n = 340,000) | AID 624287; active = well fitted activation curve with a large enough effect; inconclusive = small, poorly fitted or top-dose-only effect, or another doubt; inactive = no such curve, though single readings can be large or run the other way; cell line not stated here;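 also: phosphodiesterase inhibitor Ro 20-1724 added with compounds to block cAMP breakdown; nearly all actives have a fitted effect of over 60% in size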
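Cells stably selected in G418 were plated at 2000/well, grown 16-24 hr, then given compounds in DMSO with the PDE inhibitor […] (300 uM solution added) for 30 min at 37C; cAMP was read by HTRF.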
CCT modulator: changes cytosolic chaperonin activity | actives 0.3% (n = 360,000) | purified chaperonin ATPase assay, HTRF ADP detection, 30 min | AID 651819 | activity change, % (no concentration beside the values), hits read low; in the data active = activity change below about -30%
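We incubate TRiC, 40 or 20 nM final, with library compounds at 76 uM and 10 uM ATP for 30 min at 37 °C. ADP formed is detected with Transcreener HTRF reagents after 30 min at room temperature.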
MmCpn inh: M. maripaludis TRiC chaperonin inhibition; purified Mm-Cpn ATPase, ADP Transcreener TR-FRET; Potency, µM (titrated, usually from 76.9 µM), actives largely listed as inhibitors; actives 0.031% (n = 330,000); AID 504842; active = well fitted inhibition curve with a large enough effect; inconclusive = small, poorly fitted or top-dose-only effect; also: nearly all actives have a fitted effect of over 80% in size
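Eu-cryptate anti-ADP/ADP-d2 competition gives a ratio inversely related to ADP. Enzyme at 25 nM was pre-exposed to compound for 10 min, then given 10 uM ATP for 30 min, 37°C throughout.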
uPA generation: inhibitors of cell surface uPA generation; cell surface uPA generation assay, qHTS; Potency, µM (top dose mostly 38.3 µM), actives largely listed as inhibitors; actives 0.31% (n = 330,000); AID 540303; active = well fitted inhibition curve with a large enough effect; inconclusive = small, poorly fitted or top-dose-only effect; inactive = no such curve, though single readings can be large or run the other way; tested in mouse RAW 264.7 cells; also: nearly all actives have a fitted effect of over 55% in size
A number is an active result; – = inactive; ? = inconclusive; · = no result given; ! = not active in a repeat; [ ] = another dose, or the depositor's remark. This is a sample that favours compounds with a hit; in the whole collection about 1.2% have one here.

SMILES	TSHR antag	gsp antag	gsp agonist	CCT modulator	MmCpn inh	uPA generation
COc1cc(/C=C(\C#N)C(=O)Nc2ccc3c(c2)OCCO3)ccc1O	–	–	–	–	–	10µM
CC1CCc2c(sc(NC(=O)/C=C/c3cccs3)c2C(=O)O)C1 (centres undefined)	–	?	–	–	–	10µM
O=C(COC(=O)Cn1cnc2ccccc21)Nc1ccc2c(c1)C(=O)c1ccccc1C2=O	–	–	–	–	–	11µM
CC(=O)N1C(C(=O)O)CSC1c1cccc(C)c1 (centres undefined)	–	–	–	–	–	–
CSc1nnc(NC(=O)c2nc(S(=O)(=O)Cc3ccccc3)ncc2Cl)s1	–	32µM	–[15.4 µM]	–	–	–
CC(=O)Nc1ccc(NC(=O)c2nc(S(=O)(=O)Cc3cccc(C)c3)ncc2Cl)cc1	–	–	–[15.4 µM]	–	–	–
CCOC(=O)N1CCN(c2ccc(C(C)=O)cc2F)CC1	–	–	–	–	–	–
O=C(NNC(=O)C12CC3CC(CC(C3)C1)C2)c1ccccc1F	–	–	–[15.4 µM]	-45	–	–
Cn1c(/C=C/c2ccccc2)nc2ccccc21	–	–	–	–	–	4µM
CCSc1nnc(NC(=O)Nc2cccc(C)c2)s1	–	–	–[15.4 µM]	–	–	–
Cc1ccc2c(c1)COc1c3ccc(C(=O)N[C@@H](C)CO)cc3nn1-2	–	–	·	–	–	4.5µM
CCOC(=O)CN1C(=O)CCSc2ccc(Cl)cc21	–	–	–	–	–	–
CC(C)N1CC(C(=O)Nc2cc(Cl)cc(Cl)c2)CC1=O (centres undefined)	–	–	–	–	–	7.1µM
CN(C)c1cccc(C(=O)OCCCC(=O)c2ccc(F)cc2)c1	–	–	–	-38	–	–
Cc1cccc(CNS(=O)(=O)c2csc(C(N)=O)c2)c1	-70	–	–	–	–	–
CN(CCC#N)c1ccc(/C=C(\C#N)c2ccccn2)cc1	–	–	–	–	–	2.51µM
Cc1ccc(C)c(N2CCN(C(=O)C34CC5CC(C3)CC(n3nnc(C)n3)(C5)C4)CC2)c1	–	40µM	–[15.4 µM]	–	–	–
CCOc1ccc(NC(=S)Nc2ccc(OCC)cc2)cc1	–	35.5µM	–[15.4 µM]	–	–	–
CC(C)(C)c1cc(NC(=O)COC(=O)c2ccc(O)cc2O)n(-c2ccccc2)n1	–	–	–[15.4 µM]	–	–	–
COc1cc(/C=C2\Oc3cc(O)ccc3C2=O)ccc1O	–	–	28µM	–	–	6.3µM
CN(C)CCOC(c1ccc(Cl)cc1)c1ccccn1 (centres undefined)	–	–	·	-51.1!	–	–
O=C(Cc1c(O)c2ccccc2oc1=O)c1ccc(C(F)(F)F)cc1	–	–	–[15.4 µM]	–	–	–
CCOc1ccccc1-c1nnc(SCC(=O)NC2CC2)n1CC	–	–	–[15.4 µM]	–	–	–
Cc1ccc2cc(CCNC(=O)c3cc4ccccc4o3)c(=O)[nH]c2c1C	–	35µM	–	–	–	–
O=C(NC1CCOc2ccccc21)c1ccccn1 (centres undefined)	-91.7	–	?	–	–	–
O=C(C1CCCCC1)N1CCN(c2ccnc3cc(Cl)ccc23)CC1	–	35µM	–[15.4 µM]	–	–	–
NC(=O)c1cc(S(=O)(=O)NCc2cccs2)cs1	–	–	–	–	–	–
CCc1ccc(CNC(=O)c2cc3c(C)nc4ccccc4c3o2)cc1	–	–	–	–	–	?
Cc1ccc(NC(=O)Nc2cnccn2)c(C)c1	–	–	–	–	–	–
Cc1cc(OCC(C)C)ccc1/C(O)=C1/C(=O)C(=O)N(Cc2cccnc2)C1c1ccncc1 (centres undefined)	–	–	5.6µM	–	–	–
